Assay outcomes: PubChem, National Center for Advancing Translational Sciences (NCATS)
A selection: hits, their analogues and other compounds. The true share with any hit is near 6.5%.
Giardia kill = Giardia lamblia killing; Giardia lamblia trophozoite viability; activity change, % at 7.66 µM, hits read low; 340,000 tested, 0.15% active; in the data active = activity change below about -80%; inconclusive = between about -30% and that limit;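 also: parasites exposed to compound for two days anaerobically before the ATP read; % is scaled to controls: 0 for no effect and ±100 for the full control effect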
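Compounds were tested on trophozoites seeded at 100 cells/well and held 48 hrs at 37 deg C anaerobically. An ATP-based luminescent kit measured the remaining live cells.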
HepG2 tox = kills HepG2 cells in TGF-b inhibitor counter-screen; Potency, µM (doses to about 46.1 µM), for inactives: at the highest dose activity change, negative = cytotoxicity, usual class: cytotoxic; HepG2 CAGA-GFP viability, ATP luminescence, 18 h; 410,000 tested, 0.76% active; AID 588856; also: potency is read from the fitted curve at half-maximal effect
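HepG2 CAGA-GFP cells (1000/well, DMEM with 1% FBS) received compound, then TGF-beta at 500 pg/mL final, and were incubated 18 hours at 37 degrees C. Viability was read by CellTiter-Glo luminescence. Media-only wells were set as complete cell-killing and DMSO as no toxicity.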
HT1080-NT tox = kills 2HG-producing HT-1080-NT fibrosarcoma cells; 360,000 tested, 1.6% active; HT-1080-NT fibrosarcoma viability, CellTiter-Glo ATP luminescence, 48 h; Potency, µM (top dose mostly 46.1 µM), for inactives: at the highest dose activity, negative = less viability, usual class: cytotoxic;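 also: NT is the 2HG producing partner of a matched IDH1 knockdown line; potency is read from the fitted curve at half-maximal effect; 0% = DMSO-treated cells and -100% = media-only wells without cells; nearly all actives have a fitted effect of over 55% in size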
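Fibrosarcoma NT cells, 750 per well in 5% FBS RPMI, were exposed to compound for 48 hours. Viability: CellTiter-Glo luminescence.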
IL1B secr inh = inhibitors of inflammasome signaling (IL-1 beta secretion); THP-1 LPS/ATP IL-1B secretion, AlphaLISA, 16 h; stronger effect = lower value; activity change, % at 57.5 µM; 360,000 tested, 4.7% active; AID 743279; in the data active = activity change below about -50%; inconclusive = mostly about -30% to -49%; also: % is scaled to controls: 0 for no effect and ±100 for the full control effect
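THP-1 cells pretreated 1 hr with compounds (up to 57.5 uM final), then stimulated with LPS (250 ng/mL final) plus ATP (1.25 mM final); secreted IL-1B measured by AlphaLISA after 16 hr, decreased signal indicating inhibition.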
HT1080 IDH1KD tx = kills HT-1080 cells with IDH1 knockdown | HT-1080 IDH1 knockdown viability, ATP luminescence, 48 h | Potency, µM (doses to about 46.1 µM), without a hit: top-dose activity, negative = toxicity, most hits filed as cytotoxic | 360,000 tested, 2% active | AID 686971;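 also: potency is read from the fitted curve at half-maximal effect; 0% = DMSO wells and -100% = cell-free medium wells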
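Cytotoxicity counter-line: IDH1KD HT-1080, 48 h, CellTiter-Glo. Curves classed by r2, magnitude and activity.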
TGFb SMAD3 inh = inhibitors of TGF-b signaling. HepG2 CAGA-GFP TGF-b/SMAD3 reporter, GFP fluorescence, 18 h; TGF-beta stimulated, 500 pg/mL final. Potency, µM (top dose mostly 46.1 µM), without a hit: top-dose activity, negative = inhibition, most hits filed as inhibitors. 410,000 tested, 1.2% active; also: potency is read from the fitted curve at half-maximal effect; % is scaled to controls: 0 for no effect and ±100 for the full control effect; nearly all actives have a fitted effect of over 65% in size
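HEPG2 CAGA-GFP cells (1000/well, DMEM with 1% FBS) were pre-incubated 2 h at 37 degrees C, given compound by pin tool, then stimulated with TGF-beta at 500 pg/mL final for 18 h before per-cell GFP fluorescence imaging.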
* marks the source's active call; other numbers are inactive results; ? = inconclusive; . = no result shown; ! = not active in a repeat. Unless noted, calls follow the shape of the dose curve; as a rule, active = well fitted curve in the direction sought with a large enough effect; inconclusive = small, poorly fitted or top-dose-only effect, or another doubt; inactive = no such curve, though single readings can be large; an effect the other way counts as inactive or inconclusive.

SMILES	Giardia kill	HepG2 tox	HT1080-NT tox	IL1B secr inh	HT1080 IDH1KD tx	TGFb SMAD3 inh
O=c1[nH]c(C2CCN(S(=O)(=O)c3ccc(C(F)(F)F)cc3)CC2)nc2c1nnn2Cc1ccccc1	0.3	-18.6%	-4.9%	-70.8*	0.4%	?
Cc1ccc(NC(=O)/C=C\C(=O)N(c2ccc(C(C)C)cc2)C(C(=O)NCc2ccco2)c2ccc(F)cc2)cc1 (stereo not drawn)	.	-41.0%	.	.	.	6.31µM*
CCOC(=O)c1nnn(-c2nonc2-n2cccc2)c1CN1CCC(C)CC1	15.2	-9.6%	13.0%	?	5.1%	-16.3%
O=C(c1cccc(F)c1)N1CCN(Cc2c[nH]c3ccccc23)CC1	24.5	-34.1%	-1.6%	-7.6	-2.2%	12.6%
CC(C)C1OC(c2cccc(NC(=O)c3cccs3)c2)OCC1(C)C (stereo not drawn)	-10.1	0.1%	?	-74.5*	?	?
CCOC(=O)c1ccc(CNC(=O)C2CCCCC2C(=O)OCC(F)(F)F)o1 (stereo not drawn)	12.6	4.8%	6.7%	5.0	20.0%	9.6%
O=C(N/N=C/c1ccccc1)c1ccc2c(c1)OCO2	1.0	-41.2%	-3.9%	0.0	-1.4%	-8.3%
CC1=CC(C)C(/C=N/N=C(N)N)C(C)C1 (stereo not drawn)	-6.3	24.9%	?	-66.2*	16.4µM*	?
C/C(=N\NC(=O)c1c(C)nc2ccccn12)c1ccc(O)cc1O	-19.8	-14.1%	?	118.8	?	3.4%
CC(=O)Nc1ccc(C(=O)COC(=O)c2cccs2)c(F)c1	25.6	0.5%	2.2%	-0.1	-4.1%	19.2%
COC1=CC(=NCl)C=CC1=NCl	.	-4.0%	24.1%	43.9	21.7%	-21.7%
O=S(=O)(c1ccc2ccccc2c1)N1CCN(C(=S)Nc2ccc(F)cc2)CC1	-6.6	-1.6%	-7.0%	0.0	-4.8%	?
CCC(C)Sc1cc(-c2nc3ccc(C)cn3c2NCc2ccccc2)ccc1OC (stereo not drawn)	41.4	-40.2%	?	-101.6*	?	12.6µM*
Cc1c(O)c2c(c(C(=O)/C=C/c3ccccc3)c1O)OC(C)(C)C=C2	.	-44.7%	.	.	.	11.2µM*
CCN1CCN(CCCN(Cc2cccs2)C(=S)Nc2ccccc2C)CC1	7.7	-4.4%	1.0%	-5.9	7.4%	1.0%
Cc1ccc(N(C)S(=O)(=O)c2cccc(C(=O)NC3CC(C)(C)NC(C)(C)C3)c2)cc1	10.7	-18.1%	?	-20.9	-12.2%	15.7%
Cc1ccc(S(=O)(=O)N/N=C\c2ccc([N+](=O)[O-])o2)cc1C	-3.7	6.2%	16.1%	-22.7	-0.4%	-26.2%
CC(=O)c1sc(-c2ccc(F)cc2)cc1NS(=O)(=O)c1ccc(C)cc1	-9.3	3.8%	7.7%	16.6	0.1%	0.1%
O=C(N/N=C/c1ccc2c(c1)OCO2)c1cc(-c2ccncc2)nc2ccccc12	4.5	-0.8%	?	26.2	2.59µM*	-30.6%
CC[N+](CC)(CC#Cc1ccccc1)CC#Cc1ccccc1	-2.7	-15.1%	?	-80.7*	-27.9%	10.8%
CCc1ccccc1NC(=O)c1ccc(F)c(S(=O)(=O)N2CCN(c3ccccc3OC)CC2)c1	.	-5.8%	.	.	.	-19.8%
CCc1ccc(NC(=O)C2CCCN(S(=O)(=O)c3cccc4cccnc34)C2)cc1 (stereo not drawn)	.	-7.8%	.	.	.	10µM*
COc1ccc(-n2cc(CN[C@H]3CCCCNC3=O)c(-c3cccc(F)c3)n2)cc1	-9.5	-32.0%	-14.9%	?	-1.4%	?
Cn1c(SCc2ccccc2C#N)nc2ccccc2c1=O	-25.3	-0.1%	-0.3%	0.0	-22.5%	-8.9%
COc1cccc2c1OCC([C@@H]1C[C@H]3CN(Cc4cccc(Cl)c4)C(=O)[C@]34CCCN14)=C2	-1.0	-20.0%	-19.5%	-60.8*	-19.5%	-19.0%
SMILES	Giardia kill	HepG2 tox	HT1080-NT tox	IL1B secr inh	HT1080 IDH1KD tx	TGFb SMAD3 inh
CCc1nc2c(OCc3cccc(Cl)c3)cccn2c1N(C)C(=O)Nc1ccccc1OC	.	-7.5%	?	-19.3	?	?
CCCCN(C(=O)CSc1nn(-c2ccc(F)cc2)c(=S)s1)c1c(N)n(CCCC)c(=O)[nH]c1=O	-11.0	-0.2%	-2.6%	-71.6*	-4.8%	-11.0%
COc1ccccc1NC(=S)N1CC(C)(C)C1=O	15.1	5.01µM*	0.8%	13.4	10.8%	2.3%
Oc1ccccc1/C=N/Nc1cc(N2CCCC2)nc(N2CCCC2)n1	-5.6	-56.9%	-2.3%	-103.2*	-11.9%	-25.1%
O=C(NN=C1CCCC1)c1ccc(O)cc1O	-0.8	-1.9%	-7.0%	2.1	-0.6%	-0.4%
CC1CCN(C(=S)Nc2ccc(SC(F)F)cc2)CC1	-10.0	-54.2%	-0.7%	-17.0	7.9%	-21.9%
CCOC(=O)C1CCCN(CCC(=O)Nc2ccccc2C)C1 (stereo not drawn)	-3.4	2.1%	-0.6%	5.5	2.1%	11.2%
COc1ccc(-c2cnn(C3CCS(=O)(=O)C3)c2N)cc1 (stereo not drawn)	-1.7	-0.3%	7.0%	-6.7	11.7%	-2.2%
COc1ccc(C2CC(c3c(O)cc(C)oc3=O)=NCCS2)c(OC)c1 (stereo not drawn)	-29.1	-26.1%	1.3µM*	-8.0	1.3µM*	?
O=C(Nc1cccc(Cl)c1)Nc1ccccc1C(=O)NCc1ccco1	-8.5	-13.4%	-22.2%	-52.9*	?	15.5%
Clc1ccc2c(c1)C1OCCC1C(c1ccco1)N2 (stereo not drawn)	-11.9	-28.8%	-29.6%	-74.0*	-29.2%	2.7%
COC1=CC(=O)C(OC)=C(OC)C1=O	8.9	-111.9%	-8.1%	-102.1*	?	?
CC1(C)CC(=O)C=C(c2ccc(-c3cnn(Cc4ccccc4)c3)cc2)C1=O	.	-37.4%	1.8%	?	?	-5.6%
O=C(Nc1cccc2ccccc12)c1ccc([N+](=O)[O-])o1	-98.4*	-127.6%	?	-97.1*	13µM*	?
Oc1ccc(Cl)cc1/C=C/c1ccc2cccc(O)c2n1	-4.2	-65.5%	?	5.6	20.6µM*	?
CCC(C)(C)NC(=O)c1ccc(Sc2nncn2C)c([N+](=O)[O-])c1	-3.4	3.3%	-7.5%	-11.9	2.8%	3.4%
COc1cc(OC)cc(C(=O)NCC(=O)N2CC=C(c3ccccc3)CC2)c1	10.5	4.5%	16.4µM*	14.3	13µM*	-29.1%
CN(C)C(CNC(=O)c1cccc(S(=O)(=O)N2CCN(c3ccc(F)cc3)CC2)c1)c1ccccc1 (stereo not drawn)	-12.6	-23.0%	?	-74.2*	14.6µM*	?
COc1ccc(C(CC(=O)c2ccc(O)cc2)S(=O)(=O)c2ccc(C)cc2)cc1 (stereo not drawn)	-15.5	-36.3%	?	-50.8*	?	-7.3%
Oc1cccc2ccc(/C=C/c3cccs3)nc12	-10.3	-21.9%	?	-10.7	11.2µM*	?
